# Laboratory results as given in the supplement of paper PMC3334620.
# In all, about 33,000 sequences were measured (“E-score (-0.5 to 0.5)”: median about -0.036, highest 2% from about 0.37 on). The sample as a whole holds a higher share of the highest values than the screen did.
# Molecular target: T1, Yer064c (UniProt P40041)
# T1 sequence: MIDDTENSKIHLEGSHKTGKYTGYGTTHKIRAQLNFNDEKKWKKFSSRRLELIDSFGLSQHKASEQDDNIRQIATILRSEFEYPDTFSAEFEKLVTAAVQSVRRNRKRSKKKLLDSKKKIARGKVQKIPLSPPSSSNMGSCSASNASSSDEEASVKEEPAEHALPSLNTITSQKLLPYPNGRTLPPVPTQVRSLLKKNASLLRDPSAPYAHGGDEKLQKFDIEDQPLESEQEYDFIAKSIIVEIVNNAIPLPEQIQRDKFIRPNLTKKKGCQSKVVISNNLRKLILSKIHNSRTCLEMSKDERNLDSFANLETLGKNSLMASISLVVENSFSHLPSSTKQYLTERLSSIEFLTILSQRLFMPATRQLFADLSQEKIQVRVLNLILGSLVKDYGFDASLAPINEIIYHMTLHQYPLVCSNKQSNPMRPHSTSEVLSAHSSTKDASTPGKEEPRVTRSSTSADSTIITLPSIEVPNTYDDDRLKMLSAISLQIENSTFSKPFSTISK
# Assay: PBM E-score (8-mer binding enrichment) (E-score (-0.5 to 0.5)); higher = stronger / more preferred TF binding
# Conditions: protein concentration: 200 nM; construct: GST-full length
# Outline: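 Universal all-10-mer Agilent arrays, fresh or stripped once, were converted to double-stranded form by primer extension. GST-tagged yeast transcription factors from PURExpress in vitro transcription/translation, full-length or DNA-binding domain only, were applied at about 100-200 nM and detected with fluorescent anti-GST. After masliner normalisation, the Universal PBM Analysis Suite scored each ungapped eight-base word together with its reverse complement by E-score.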
row,Sequence,PBM E-score
1,CGTCAACC,-0.225
2,AGATCTCA,0.0373
3,CGGTCACC,-0.0952
4,GACTAGTA,0.391
5,TACTAACA,0.0931
6,AGATAGTC,0.403
7,CGCGGTAG,-0.0407
8,CGATAGAC,0.00233
9,AAACACTG,0.0608
10,AAGATTTA,0.136
11,TATTAACA,0.0799
12,AAGGAGTA,0.0121
13,ATTGAGTA,0.282
14,AACTCGCC,-0.0941
15,ATTGATCC,0.0238
16,GAACTGAC,-0.0132
17,CGGCAAGA,-0.115
18,AGCAGTCC,-0.0176
19,CGAATCCG,0.0437
20,ATCAACTA,0.23
21,GTGACTTA,0.443
22,ACAGGGAG,-0.0887
23,CTATGGAA,0.0704
24,AAGACTCT,0.425
25,CTCAGTCC,0.255

row,Sequence,PBM E-score
1,AACTGGTA,-0.259
2,AGCAAATA,-0.157
3,GGAGTCTA,0.172
4,ACTAATCC,0.208
5,AACTAACC,0.0831
6,CTCGAGTC,0.37
7,ACCAGTCT,0.0632
8,CTAGTCAC,0.461
9,AAAGTCCT,0.0605
10,AATGACCG,-0.203
11,CATTTGGA,0.0626
12,AAGCACTG,0.0399
13,ATTGATTC,0.301
14,CACTTTGA,0.184
15,TGTCCAAA,-0.0925
16,CCTGGAAG,-0.1
17,AAGGACTA,0.375
18,TTAGTCAA,0.464
19,AGGAGTGA,0.105
20,ATGTCTCG,0.17
21,CAATCACC,0.343
22,TACTACAA,0.119
23,CCCTCCAA,-0.12
24,GGTCGTCA,0.00372
25,ATATACTC,0.103

row,Sequence,PBM E-score
1,CCGACAAA,-0.0238
2,GCCTATCC,-0.207
3,TACGCAGA,0.1
4,AGTCATGG,0.479
5,CAGGACTA,0.262
6,CAAGTCAG,0.306
7,CACCCTGC,0.118
8,CGTTAGTA,0.0645
9,ACGGAGTA,-0.0195
10,AGTCAATG,0.377
11,GAGTACTC,0.381
12,AGTCTCAC,0.337
13,CCACTCAC,-0.0373
14,GGAGTACA,0.129
15,ATTCCAGG,0.118
16,TATTCAAA,0.135
17,GAGACTTA,0.24
18,CACGCAAG,-0.11
19,GCAGACTA,0.309
20,TGCATTAA,0.0992
21,CGAAAAAA,0.0432
22,AGTCCAGG,0.0238
23,GCTGGTGA,0.0962
24,AGTGACCG,-0.22
25,AAGGAGTG,-0.187

row,Sequence,PBM E-score
1,CGTCTCCC,-0.223
2,CGTGAGCC,0.0694
3,CTGAATTA,0.0399
4,TACTACTA,0.0844
5,AGACTATC,0.35
6,AGTACTCA,0.393
7,ATTGACCA,-0.0765
8,AATGATGA,0.289
9,ACACCCAA,-0.0135
10,GCTAGTCA,0.448
11,ATCGACTC,0.304
12,CGAGAATA,-0.0825
13,AGTCAAAA,0.408
14,GCGACTCC,0.39
15,GGAGGACC,-0.37
16,GTTTGCTA,0.0898
17,GACTATGC,0.397
18,GTGGTGGA,-0.14
19,CGGCTACA,-0.00254
20,AGATGACA,0.116
21,ACACACGG,0.0742
22,GGTAGTCA,0.479
23,CGCTACGC,-0.323
24,GTTGATTA,0.381
25,CCGTCATC,-0.098

row,Sequence,PBM E-score
1,AAGGACTT,0.0394
2,AAGATTTC,0.0103
3,GCTGACAA,0.00774
4,AGTGAGAG,-0.0545
5,GTAGTCGA,0.263
6,CGTTATCC,-0.11
7,CACTACGA,0.0996
8,ATCGAGCA,-0.149
9,GCACTGGC,-0.194
10,AATAGCTA,-0.0209
11,CCGGAGTA,0.0206
12,AGTCCTAA,0.366
13,GGCACGGA,-0.127
14,CTAGTCAA,0.383
15,GACGACCC,-0.217
16,TACGACGA,0.071
17,GACGACTA,0.415
18,AATCATGA,0.43
19,CTTTGTAA,0.173
20,AGGACTAG,0.275
21,ACTGACTG,0.306
22,ATTGAGTC,0.479
23,GGCACTTA,-0.212
24,TGTCAACA,-0.18
25,AGAGAACT,-0.0782

row,Sequence,PBM E-score
1,GACAGTCC,0.0581
2,AACTCACA,0.259
3,CCACTAAG,0.0593
4,CCATCCCA,0.0189
5,AATATTGT,0.0413
6,ACTCACAG,0.353
7,AAGGCAGG,-0.192
8,GAGTTGCC,-0.149
9,CGTCATAG,-0.0141
10,AATCAAAT,0.23
11,ACGGGCTA,-0.288
12,CTTCGCGA,0.105
13,ACGGCCTC,-0.163
14,AGCGGCGA,-0.0237
15,CCAAGTTA,0.0576
16,CATTTTGC,-0.0161
17,CTACTTTC,0.0258
18,GGGTTTCA,-0.23
19,AAGACTAA,0.442
20,AAGCATGT,-0.0498
21,GAGAATCA,0.392
22,CTTTGAGA,0.179
23,AATGAGTC,0.485
24,GACCGGTC,-0.369
25,CCTCACCC,-0.213

row,Sequence,PBM E-score
1,ATGAATCG,0.355
2,AAGTCATC,0.471
3,AATCAGGT,0.378
4,CAATAGTA,-0.0839
5,AGGACTCA,0.468
6,CACTCCCA,0.0058
7,AACGAGTT,0.0273
8,GGGGTGGA,-0.205
9,ATTGGGAC,0.0416
10,AATAGTCA,0.478
11,CGTCGTAG,0.0225
12,CGGACTGA,0.178
13,AGTACTCG,0.261
14,CTGACTAC,0.469
15,ATGTCTCC,0.216
16,GTTAATAA,0.117
17,GCTAGTTA,0.00744
18,ATTAGGCC,0.00222
19,ACTCAGTC,0.411
20,TACTATCA,0.0134
21,AGAGACTC,0.386
22,AACTCTCC,-0.159
23,ACTTTACT,0.159
24,CCGCTTAC,0.026
25,ATAAAACC,0.0678

row,Sequence,PBM E-score
1,GGGAATGA,0.0959
2,CCTCACAA,0.038
3,CCGGACTA,0.103
4,ATGTAATC,0.291
5,AGAATCAT,0.44
6,AGTAAGAT,0.0659
7,CAAATCTC,0.0434
8,GAGGACTC,0.387
9,ATCAGGGG,-0.00776
10,TACTAATA,-0.1
11,AGGATAGG,-0.0969
12,ACACGACC,-0.0158
13,GAGCACTC,-0.182
14,ATAGAGTC,0.371
15,ACGGAGAT,0.0115
16,CCTCATGC,-0.144
17,ACTTGACT,0.412
18,CCAACACC,-0.158
19,ATTCAAAT,0.214
20,ATTCAGGG,0.0298
21,CGAAGGAC,0.079
22,GGAACTGA,-0.00126
23,GGTGATTA,0.447
24,CCTGTGCA,-0.146
25,GCGTCGCA,0.0193

row,Sequence,PBM E-score
1,AGTAAACC,-0.0239
2,GGCGACTA,0.402
3,ACTCATAG,0.385
4,GAAAGAAA,-0.0206
5,ATGAGTGC,0.226
6,GAATAGTC,0.38
7,AAGAGTCG,0.423
8,CCATCATC,-0.01
9,CCTAAGTC,0.276
10,ACGACTCA,0.477
11,CGTGCGTC,-0.13
12,ATATCGGC,-0.169
13,ACCGACTC,0.328
14,ACATACAC,0.0835
15,AATCAGCC,0.355
16,GCGGAACA,0.0307
17,GAGAGTAA,0.0863
18,GAATCAGA,0.402
19,ATGCTTTG,-0.00054
